From PubChem BioAssay (NCI) come the findings set out here.

Compounds without any hit were thinned out: in the full panel of roughly 79,000, 15% have a hit. A number with no mark means an inactive call. Active and inactive are the calls of the source. Rule as the data show it: active = growth inhibition above about 70%; inactive = the rest.

Assay [1] is described as follows: NCI Yeast Anticancer Drug Screen. Data for the rad50 strain (AID 155).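 Also: 0% = growth of vehicle-only cultures of the same strain.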 To be noted: S. cerevisiae rad50 strain growth inhibition; at 50.0 µM; active compounds read high. Summed up: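 Cells are treated with compound, grown, and their growth is then scored against vehicle-only cultures of the same repair-deficient yeast strain.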
The nature of assay [2]: NCI Yeast Anticancer Drug Screen. Data for the mec2-1 strain (AID 157). The following applies: S. cerevisiae mec2-1 strain, at 50.0 µM, active compounds read high. In outline:
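Each compound was tested on mec2-1 yeast, a strain altered in DNA damage repair or cell cycle control. Growth inhibition is reported relative to vehicle.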

A short description of assay [3]: NCI Yeast Anticancer Drug Screen. Data for the sgs1 mgt1 strain (AID 161).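 Also: 0% = growth of cultures given vehicle only.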 To be noted: S. cerevisiae sgs1 mgt1 strain, at 50.0 µM, active compounds read high. In outline:
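Read-out: growth inhibition vs vehicle controls. Cells: mutant yeast strain deficient in DNA damage repair.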

Assay [4] is described as follows: NCI Yeast Anticancer Drug Screen. Data for the cln2 rad14 strain (AID 165).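 Also: 0% = growth equal to vehicle treated cultures.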 The following applies: S. cerevisiae cln2 rad14 strain, at 50.0 µM, active compounds read high. In outline: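 Test compounds were added to cln2 rad14 yeast cultures; inhibition of growth was then determined by comparison with vehicle treatment.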
The nature of assay [5]: NCI Yeast Anticancer Drug Screen. Data for the bub3 strain (AID 167). The following applies: S. cerevisiae bub3 mutant strain, at 50.0 µM, active compounds read high. In outline:
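Part of a panel of yeast mutants defective in DNA damage repair or cell cycle regulation. Each strain is grown with compound, and inhibition is calculated relative to solvent-treated cultures.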

The nature of assay [6]: NCI Yeast Anticancer Drug Screen. Data for the mlh1 rad18 strain (AID 175). To be noted: S. cerevisiae mlh1 rad18 strain growth inhibition; at 50.0 µM; active compounds read high. Summed up: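 Inhibition values reflect reduced growth of mutant yeast versus vehicle-treated controls following compound exposure; the mutations affect DNA damage repair.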

For the compound `Cn1c(=N)n(CC(=O)NC23CC4CC(CC(C4)C2)C3)c2ccccc21`, the growth inhibition was 11.8% in assay [1]; -15.4% in assay [2]; -26.9% in assay [3]; 2.75% in assay [4]; 2.2% in assay [5]; -11.6% in assay [6].
With `CCCCCCCCCCc1c2nc(c(CCCCCCCCCC)c3ccc([nH]3)c(CCCCCCCCCC)c3ccc([nH]3)c(CCCCCCCCCC)c3nc1C=C3)C=C2`, the growth inhibition in assay [1] is -18.1%; in assay [2], -11.9%; in assay [3] it was -5.95%; in assay [4] it was 23.4%; in assay [5], 6%; in assay [6] it was -63.7%.
As to `COC(=O)C1(CC(=O)c2ccc(Cl)cc2)NC(=S)NC(=O)C1C#N` (stereo not given), the growth inhibition in assay [1] is 13.6%; in assay [2], 12.6%; in assay [3], 8%; in assay [4] it was 7.95%; in assay [5], -10.9%; in assay [6], 22.5%.
For the compound `CN1CCN(C(CO)Cc2ccccc2)CC1` (stereo not given), the growth inhibition in assay [1] was 3.85%; in assay [2] it was -10.1%; in assay [3] it was -9.5%; in assay [4] it was -15.8%; in assay [5], 8.8%; in assay [6] it was -7.4%.
`COc1ccc(-c2cc(C)cc(O)c2)c(OC)c1OC`: the growth inhibition was 7.5% in assay [1]; 6.2% in assay [2]; 21.4% in assay [3]; -8.2% in assay [4]; -9.3% in assay [5]; -11.3% in assay [6].
Take `Cn1c(C=O)cc2c(Cl)nccc21`: the growth inhibition in assay [1] was -35.5%; in assay [2], -17.4%; in assay [3], -11.8%; in assay [4], -54.9%; in assay [5], -10.1%; in assay [6] it was -1.15%.
As to `CN(CCc1ccccn1)/[N+]([O-])=N/O` (tested in a mixture with another compound), the growth inhibition in assay [1] was -30.8%; in assay [2] it was -36.9%; in assay [3], 4.15%; in assay [4], 11.2%; in assay [5], -3.35%; in assay [6], -4.65%.
On to `CS(=O)(=O)OCc1nnn(-c2ccccc2)c1COS(C)(=O)=O`, for which the growth inhibition in assay [1] was 7.2%; in assay [2], -9.1%; in assay [3] it was -3.5%; in assay [4] it was -40.5%; in assay [5], 11.5%; in assay [6], -11.7%.
Consider `COc1cc2c3c(c1OC)-c1[nH]c4ccccc4c1C1CCCN(CC2)C31` (stereo not given), for which the growth inhibition is -54.9% in assay [1]; -19.9% in assay [2]; -20.4% in assay [3]; -29.9% in assay [4]; -16.4% in assay [5]; -11.7% in assay [6].
On to `O=C1CN(/N=C/c2ccc(-c3cccc(C(F)(F)F)c3)o2)C(=O)N1`, for which the growth inhibition was 36.4% in assay [1]; 18.4% in assay [2]; 19.8% in assay [3]; -19.3% in assay [4]; 16.2% in assay [5]; 21.1% in assay [6].
Take `O=[N+]([O-])c1ccc2nc(/C=C(\O)c3ccccc3)c(NC34CC5CC(CC(C5)C3)C4)nc2c1`: the growth inhibition is 16.4% in assay [1]; -17.5% in assay [2]; 13.9% in assay [3]; -39.4% in assay [4]; -17.8% in assay [5]; -2.35% in assay [6].
As to `Cc1ccc(S/C=C/Sc2ccc(C)cc2)cc1`, the growth inhibition in assay [1] was 15.1%; in assay [2], 8.15%; in assay [3], 3.55%; in assay [4], -14.6%; in assay [5] it was 22.9%; in assay [6] it was 36%.
Turning to `CCOc1c(OC)ccc(/C(C)=N\O)c1OCC`, the growth inhibition is -2.2% in assay [1]; 0.65% in assay [2]; 4.8% in assay [3]; -1.7% in assay [4]; 11.3% in assay [5]; 10.1% in assay [6].
Turning to `O=C(CCC(=O)C1CCC/C1=N/O)Nc1ccc(Cl)cc1` (stereo not given), the growth inhibition in assay [1] is -40.4%; in assay [2], -0.4%; in assay [3], 7.4%; in assay [4], 26.1%; in assay [5] it was 9.55%; in assay [6] it was 21.1%.
With `COc1cc([N+](=O)[O-])ccc1NC(=O)C(Br)C(Br)c1ccccc1` (stereo not given), the growth inhibition in assay [1] was 11.7%; in assay [2] it was -5.9%; in assay [3], 10.6%; in assay [4], -1.4%; in assay [5], 12.5%; in assay [6], 15.6%.
`CC1=C(/C=C/C(O)CC(O)(C(F)(F)F)C(F)(F)F)C(C)(C)CCC1` (stereo not given): the growth inhibition in assay [1] is 38%; in assay [2], 20.8%; in assay [3], 18.9%; in assay [4] it was 43.2%; in assay [5], 17%; in assay [6] it was 63.1%.
For the compound `CCOC(=O)N1C/C(=C\c2ccccc2)C(=O)/C(=C/c2ccccc2)C1`, the growth inhibition in assay [1] is -6.85%; in assay [2] it was 0.6%; in assay [3] it was -12.3%; in assay [4], 19.6%; in assay [5], 9.15%; in assay [6] it was 72.2% (active).
In the case of `CC1CC(=O)CC(C)C1` (stereo not given), the growth inhibition in assay [1] is 1.7%; in assay [2] it was -0.1%; in assay [3], -10.5%; in assay [4] it was -27.1%; in assay [5] it was 19.9%; in assay [6], 16.6%.
For the compound `COc1ccc(N=Nc2cc(OC)c(N=Nc3c(O)c4ccccc4[nH]c3=O)cc2OC)cc1`, the growth inhibition is 18.1% in assay [1]; 16.8% in assay [2]; 25.1% in assay [3]; 13.8% in assay [4]; -14.2% in assay [5]; 17.1% in assay [6].
Take `c1ccc(Sc2cc(Sc3ccccc3)c3cccccc2-3)cc1`: the growth inhibition is 17.9% in assay [1]; -21.9% in assay [2]; -27.4% in assay [3]; -6.05% in assay [4]; 5.25% in assay [5]; 3.2% in assay [6].
